Screening data (PubChem)
PD-1 reverse act: activators reversing PD-1 mediated T-cell inhibition; activation, % (concentration not given with the values); 29,000 tested, under 10 active; AID 2316; primary human CD4 T cells, PD-L1 beads, CellTiter-Glo 96 h; call rule not given here;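 further: 0% = median vehicle wells and 100% = positive control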
STK33 kin inh: human STK33 kinase inhibition. ADP-Glo luminescence, MBP substrate. Q9BYT3. AID 2322. 27,000 compounds, 0.44% hits. inhibition, % at 12.5 µM; in the data active means inhibition above about 20%; inconclusive means no clear call, values can overlap the other calls
Target sequence (Q9BYT3 whole entry, looked up): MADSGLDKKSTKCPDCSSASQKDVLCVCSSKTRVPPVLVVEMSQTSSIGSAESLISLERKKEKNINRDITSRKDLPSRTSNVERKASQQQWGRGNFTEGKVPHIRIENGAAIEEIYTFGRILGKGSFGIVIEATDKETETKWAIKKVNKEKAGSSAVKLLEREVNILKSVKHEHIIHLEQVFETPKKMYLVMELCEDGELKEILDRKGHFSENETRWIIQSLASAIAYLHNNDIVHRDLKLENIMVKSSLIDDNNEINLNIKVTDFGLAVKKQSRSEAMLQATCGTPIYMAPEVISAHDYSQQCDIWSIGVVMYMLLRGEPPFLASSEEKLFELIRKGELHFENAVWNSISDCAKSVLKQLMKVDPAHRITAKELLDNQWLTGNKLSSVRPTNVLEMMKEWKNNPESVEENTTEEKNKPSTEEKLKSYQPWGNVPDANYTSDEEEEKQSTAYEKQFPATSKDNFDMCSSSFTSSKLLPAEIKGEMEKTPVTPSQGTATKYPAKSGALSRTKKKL
NOMO-1 viab: STK33 inhibitor candidate reducing NOMO-1 cell viability; inhibition, % (test concentration not listed); AID 2330; NOMO-1 AML viability, CellTiter-Glo luminescence, 72 h; 37,000 compounds, 7.5% hits; in the data active means inhibition above about 80%; inconclusive means no clear call, values can overlap the other calls
* = called active by the depositor. This excerpt belongs to a sample that is enriched for hits.

COc1ccc(-c2nnc(SCC(=O)Nc3ccc(Br)cc3C(C)C)o2)cc1 was read as PD-1 reverse act 2.9, STK33 kin inh 1.2 and NOMO-1 viab -5.5.
Cc1cc(C)nc(N(C#N)C(C(=O)c2ccccc2)c2ccccc2)n1 (stereo unspecified) was read as STK33 kin inh -1.3 and NOMO-1 viab 110.2*.
Screening COC(=O)CNC(=O)c1cn(-c2ccccc2)nc1-c1cccs1 returned PD-1 reverse act 0.1, STK33 kin inh -1.0 and NOMO-1 viab 105.0*.
Screening O=c1cc(-c2ccccc2)oc2ccc(O)cc12 returned PD-1 reverse act 2.2, STK33 kin inh 0.9 and NOMO-1 viab 7.6.
COc1ccc2c(c1OC)C(=O)OC2[C@H]1c2c(cc3c(c2OC)OCO3)CCN1C (stereo partly specified) was read as STK33 kin inh -1.8 and NOMO-1 viab 36.8.
`CC(=O)c1ccc(NC(=O)COc2ccccc2C(N)=O)cc1` gave PD-1 reverse act 2.5, STK33 kin inh -2.1 and NOMO-1 viab 12.1.
CN1C(=O)c2ccccc2NC(=O)/C1=C\c1ccccc1 was read as PD-1 reverse act 0.7, STK33 kin inh 0.8 and NOMO-1 viab 2.0.
For C[C@@H]1CCCCO[C@@H](CN(C)Cc2ccc(Cl)c(Cl)c2)[C@@H](C)CN([C@H](C)CO)C(=O)c2cc(NS(=O)(=O)c3ccc(F)cc3)ccc2O1 the results were PD-1 reverse act -4.7, STK33 kin inh -0.2 and NOMO-1 viab 99.5*.
Screening COC(=O)c1c(NC(=S)Nc2ccn(C)n2)sc(C(=O)N(C)C)c1C returned PD-1 reverse act 1.9, STK33 kin inh -1.1 and NOMO-1 viab 26.4.
`C[C@@H]1CN([C@@H](C)CO)C(=O)c2cccc(NC(=O)c3nc4ccccc4s3)c2O[C@@H]1CN(C)S(=O)(=O)c1ccccc1` gave PD-1 reverse act 0.0 and NOMO-1 viab 102.1*.
`O=C(CSc1nc2ccccc2s1)Nc1ccccc1N1CCOCC1` gave PD-1 reverse act -2.5, STK33 kin inh -3.0 and NOMO-1 viab 9.5.
For Cc1cc(C)nc(N(C#N)CC(=O)N2c3ccccc3CCc3ccccc32)n1 the results were PD-1 reverse act 0.3, STK33 kin inh -1.4 and NOMO-1 viab 11.7.
`CCn1c2ccccc2c2cc(NC(=O)CN(C)S(=O)(=O)c3ccc(Cl)cc3)ccc21` gave PD-1 reverse act 0.5, STK33 kin inh -2.3 and NOMO-1 viab 14.6.
For CCCCC1(COC(=O)c2ccc(OC)cc2)C(=O)N(c2ccccc2)N(c2ccccc2)C1=O the results were PD-1 reverse act -0.3 and NOMO-1 viab 66.4.
`C[C@@H]1CN([C@H](C)CO)C(=O)c2cc(NS(=O)(=O)c3ccc(Cl)cc3)ccc2O[C@@H]1CN(C)Cc1ccc(C(F)(F)F)cc1` gave PD-1 reverse act -2.0 and NOMO-1 viab 115.5*.
Cc1ccc(S(=O)(=O)Nc2cccc3c2O[C@@H](CN(C)Cc2ccc(C(=O)Nc4ccccc4N)cc2)[C@H](C)CN([C@@H](C)CO)C3=O)cc1 was read as PD-1 reverse act 1.5 and NOMO-1 viab inconclusive.
For C[C@H](CO)N1C[C@H](C)[C@H](CN(C)C(=O)Nc2ccc(C(F)(F)F)cc2)Oc2c(NC(=O)CCCCCC(=O)Nc3ccccc3N)cccc2C1=O the results were PD-1 reverse act -0.7 and NOMO-1 viab 114.2*.
`COc1ccc2c(c1)O[C@H]1c3ccc(O)cc3OC[C@@H]21` gave PD-1 reverse act 3.2, STK33 kin inh -0.5 and NOMO-1 viab 20.4.
For COC(=O)COc1ccc(S(=O)(=O)NC2CCCCCC2)cc1 the results were PD-1 reverse act -5.9, STK33 kin inh -1.5 and NOMO-1 viab 119.3*.
For Cc1cc(=O)[nH]c(SCCCOc2cccc(Br)c2)n1 the results were PD-1 reverse act 1.4, STK33 kin inh -0.3 and NOMO-1 viab -5.7.
`Cc1nc(SCC(=O)Nc2ccc(F)cc2)nc2c1CCCC2` gave PD-1 reverse act -0.5, STK33 kin inh 3.7 and NOMO-1 viab 4.4.
`C[C@H](CO)N1C[C@H](C)[C@H](CN(C)Cc2ccccc2)Oc2ccc(NC(=O)Nc3cccc4ccccc34)cc2CC1=O` gave PD-1 reverse act 0.8, STK33 kin inh -0.2 and NOMO-1 viab 18.4.
For CC(=O)Nc1ccc(NC(=O)CC2Sc3ccc(C(F)(F)F)cc3NC2=O)cc1 (stereo unspecified) the results were PD-1 reverse act 0.5, STK33 kin inh -1.0 and NOMO-1 viab 2.7.
Screening C[C@H]1CN([C@@H](C)CO)C(=O)c2cc(NC(=O)Nc3ccccc3)ccc2O[C@@H]1CN(C)Cc1ccccc1 returned PD-1 reverse act 0.7, STK33 kin inh -3.9 and NOMO-1 viab 8.7.
For COc1cccc(C(=O)Nc2cccc(OC(C)C(=O)c3cccc(Cl)c3)c2)c1 (stereo unspecified) the results were PD-1 reverse act 0.7, STK33 kin inh 0.1 and NOMO-1 viab 19.3.
Screening COc1ccc(CSc2nnc(CSc3cccs3)n2C)cc1 returned PD-1 reverse act 0.9 and NOMO-1 viab 15.6.
`Cn1c(=N)n(CCCOc2ccc(F)cc2)c2ccccc21` gave PD-1 reverse act -2.0 and NOMO-1 viab 93.6*.
`C[C@@H]1CCCCO[C@@H](CN(C)S(=O)(=O)c2ccc(Cl)cc2)[C@@H](C)CN([C@H](C)CO)C(=O)c2cc(NC(=O)c3ccccc3)ccc2O1` gave PD-1 reverse act -4.3, STK33 kin inh -2.6 and NOMO-1 viab 87.6*.
Screening Cc1ccc(OCC(=O)Nc2cc(-c3nc4ccc(C)cc4o3)ccc2Cl)c(C)c1 returned PD-1 reverse act 3.9, STK33 kin inh 0.4 and NOMO-1 viab 9.8.
`COc1ccc(NC(=O)c2c(-c3ccccc3)csc2NC(=O)CN2CCOCC2)cc1` gave STK33 kin inh 2.0.
`C[C@@H]1CN([C@@H](C)CO)C(=O)Cc2cc(NS(=O)(=O)c3cccs3)ccc2O[C@@H]1CN(C)Cc1ccc(Oc2ccccc2)cc1` gave PD-1 reverse act -3.2 and NOMO-1 viab 97.0*.
Screening Cc1ccccc1OCC(O)Cn1c2ccccc2c2ccccc21 (stereo unspecified) returned PD-1 reverse act -6.6, STK33 kin inh -2.0 and NOMO-1 viab -30.2.
For CCn1c(SCC(=O)Nc2ccc(F)cc2)nnc1-c1ccc(Cl)cc1Cl the results were PD-1 reverse act 0.6, STK33 kin inh 4.2 and NOMO-1 viab 32.4.
For Cc1ccc(C(=O)c2coc3ccc(O)cc23)o1 the results were PD-1 reverse act -2.0 and NOMO-1 viab 41.5.
C[C@H](CO)N1C[C@H](C)[C@H](CN(C)S(=O)(=O)c2ccc(F)cc2)Oc2c(NC(=O)c3nc4ccccc4s3)cccc2C1=O was read as PD-1 reverse act -6.6 and NOMO-1 viab 108.5*.
